FLuc counter: inhibits or activates purified firefly luciferase, miR-21 counter-screen | Potency, µM (series often up to 57.5 µM), actives largely listed as inhibitors | P08659 | 6.9% of 360,000 active | purified FLuc, Km substrates, luminescence inhibition; also: nearly all actives have a fitted effect of over 55% in size
Target sequence (P08659 whole entry, looked up): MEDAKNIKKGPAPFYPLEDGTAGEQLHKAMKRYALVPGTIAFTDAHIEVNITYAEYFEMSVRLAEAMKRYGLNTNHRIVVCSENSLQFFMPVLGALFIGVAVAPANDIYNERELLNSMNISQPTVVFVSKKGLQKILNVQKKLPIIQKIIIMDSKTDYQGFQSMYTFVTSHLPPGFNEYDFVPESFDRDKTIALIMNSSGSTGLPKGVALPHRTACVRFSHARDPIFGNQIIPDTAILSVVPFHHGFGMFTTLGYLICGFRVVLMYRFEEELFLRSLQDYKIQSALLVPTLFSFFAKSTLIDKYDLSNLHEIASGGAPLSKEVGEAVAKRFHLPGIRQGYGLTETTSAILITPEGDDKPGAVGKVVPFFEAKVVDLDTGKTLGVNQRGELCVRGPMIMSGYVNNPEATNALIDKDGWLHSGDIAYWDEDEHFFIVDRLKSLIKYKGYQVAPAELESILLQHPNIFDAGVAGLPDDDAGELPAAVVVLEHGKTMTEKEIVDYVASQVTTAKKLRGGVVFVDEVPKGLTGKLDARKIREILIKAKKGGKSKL
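Biochemical qHTS of compounds, final roughly 60 µM downward over six points, against 10 nM purified firefly luciferase using Km concentrations of substrates (10 uM D-luciferin, 10 uM ATP) in Tris acetate pH 7.5 buffer; luminescence output.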
SMN2 splice enh: enhancers of SMN2 splice variant expression; HEK293 SMN2-luciferase splicing reporter, luminescence, 30-36 h; Potency, µM (top dose mostly 46.1 µM), most hits filed as activators; 2.8% of 210,000 active; also: nearly all actives have a fitted effect of over 55% in size
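HEK293 cells carry an SMN2 minigene-luciferase reporter in which exon 7 inclusion puts luciferase in frame. Cells were seeded at 2000 cells/well, attached for 10-12 hours, then exposed to compounds for 30-36 hours at 37C before ONE-Glo luminescence.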
NPC1 promoter act: activators of NPC1 promoter | 2.4% of 320,000 active | Potency, µM (highest dose often 9.22 µM), most hits filed as activators | Huh7 NPC1 promoter luciferase reporter, 24 h | AID 485313; also: nearly all actives have a fitted effect of over 60% in size
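Luminescence from an NPC1 promoter-driven luciferase reporter in stably transfected Huh7 cells was measured after 24 h compound treatment at 37 °C, followed by 10 min ambient incubation with luciferase detection reagent.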
Rab9 promoter act: activators of Rab9 promoter. Huh7 Rab9 promoter-luciferase reporter, luminescence, 24 h. Potency, µM (doses to about 9.22 µM), usual class: activators. 2.8% of 320,000 active. AID 485297; also: nearly all actives have a fitted effect of over 60% in size
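Measured in stably transfected Huh7 cells bearing a Rab9 promoter–luciferase construct: 24 h compound treatment at 37 °C, followed by luminescence detection.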
ELG1 genotox: genotoxicity induction in ELG1-luciferase HEK293T cells; HEK293T ELG1-luciferase reporter, luminescence, 16 h; Potency, µM (top dose mostly 46 µM), actives largely listed as activators; 1.3% of 330,000 active; AID 504466; also: nearly all actives have a fitted effect of over 60% in size
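DMSO vehicle served as control against compound-treated ELG1-luciferase HEK293T cells; exposure lasted 16 hr at 37 °C and 5% CO2, followed by ONE-Glo luminescence detection after 30 min.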
Numbers stand for hits; – = inactive; ? = inconclusive; · = not tested or not shown; [ ] = another dose, or the depositor's remark. This is a sample that favours compounds with a hit; in the whole collection about 7.5% have one here. Calls follow the shape of the dose curve; as a rule, active = well fitted curve in the direction sought with a large enough effect; inconclusive = small, poorly fitted or top-dose-only effect, or another doubt; inactive = no such curve, though single readings can be large; an effect the other way counts as inactive or inconclusive.

SMILES	FLuc counter	SMN2 splice enh	NPC1 promoter act	Rab9 promoter act	ELG1 genotox
O=C(Oc1ccc2c(c1)O/C(=C\c1ccncc1)C2=O)c1ccccc1	–	–	–	–	–
COc1cc(OC)c(C(=O)Nc2cccc(C(C)=O)c2)cc1OC	13.5µM	–	–	?	?
COc1ccc(C(=O)NCc2nnc(SCC(=O)Nc3ccccc3OC)n2C)cc1	15µM	–	–	–	–
O=C(O)c1cc(-c2ccc3ccccc3n2)nc2ccccc12	0.6µM	·	?	2.8µM	?
O=C(CSc1nnc2ccccn12)Nc1cccc(-c2nc3ccccc3s2)c1	–	14µM	3.5µM	?	?
N#CCC(=O)Nc1ccc(C(=O)OCC(=O)c2ccc3c(c2)OCO3)cc1	?	·	?	4µM	–
CN1C(C(=O)NCc2cccc(C(F)(F)F)c2)CC2Cn3c(nc4cc(Cl)c(Cl)cc43)C21 (stereo unspecified)	–	·	–	–	–
CCOC(=O)N1CCN(S(=O)(=O)c2ccc(C(=O)Nc3nnc(C4CC4)o3)cc2)CC1	–	–	–	–	–
CCOc1cccc(/C=C/c2ccc3cccc(O)c3n2)c1OC	4.78µM	·	3.16µM	–[1.84 µM]	20.6µM
Cc1cccc(C)c1NC(=O)C(C)N1CCCCC1 (stereo unspecified)	–	·	–	–	–
COc1ccc(C(=O)/C=C/Nc2cc(C)ccn2)cc1	0.477µM	·	0.398µM	0.316µM	?
CCc1ccc(-c2nc(CN3CCCC(C(=O)N4CCN(c5cc(Cl)ccc5C)CC4)C3)c(C)o2)cc1 (stereo unspecified)	–	–	·	·	·
Clc1ccc(-c2nc3cnccn3c2Nc2ccc3c(c2)OCO3)cc1	?	–	–	–	–
O=C1OC(c2ccc(Br)cc2)=N/C1=C\N1CCCCC1	?	12.6µM	2.24µM	2.51µM	14.6µM
O=C(Nc1sc2c(c1C(=O)NCc1ccco1)CCCC2)c1ccc2c(c1)OCO2	12µM	?	–	?	10µM
O=[N+]([O-])c1ccc2nc(-c3ccc(Cl)cc3)[nH]c2c1	3.01µM	3.16µM	2µM	1.58µM	–
O=C(Nc1ccc2c(c1)CCC2)c1ccccc1F	3µM	4.5µM	0.89µM	0.71µM	?
Cc1occc1C(=O)NNC(=O)Nc1ccc(F)cc1F	–	·	–	–	–
COc1ccc(-c2noc(-c3ccco3)n2)cc1OC	7.57µM	12.6µM	·	·	·
CC(C)(C)c1cc(NC(=O)c2cccc([N+](=O)[O-])c2)no1	?	2.8µM	2.2µM	1.4µM	?
O=C(O/N=C/c1ccc(Cl)cc1)C1CCCCC1	2.69µM	·	–	–	–
COc1ccc(C(=O)/C=C/c2ccccc2C(F)(F)F)cc1	12µM	–	–	–	–
O=C(O)c1cccc(C(=O)O)c1S(=O)Cc1ccccc1 (stereo unspecified)	·	–[9.22 µM]	·	·	·
COc1ccc(Cl)cc1C(=O)NNC(=O)c1cc2ccccc2o1	·	·	·	·	–
Clc1cccc2sc(N3CCCCC3)nc12	24µM	?	–	?	23µM
SMILES	FLuc counter	SMN2 splice enh	NPC1 promoter act	Rab9 promoter act	ELG1 genotox
CCOC(=O)c1ccc(NC(=O)NCc2ccccn2)cc1	–	·	–	–	–
CNC(=S)Nc1cccc(C(C)=O)c1	–	–	–	–	–
COc1ccc(CCNC(=O)C2CC(c3cccc([N+](=O)[O-])c3)=NO2)cc1 (stereo unspecified)	15.1µM	?	?	?	–
O=c1cc(-c2ccccc2)[nH]c2nc3ccccc3n12	0.953µM	3.98µM	3.55µM	2µM	2.31µM
CCCCNC(=O)C1CCN(c2nc3ccccc3nc2C(F)(F)F)CC1	–	·	·	·	·
CCN1CCN(C(=O)c2cnn(-c3cccc(C)c3)c2C2CCN(C(=O)OC(C)(C)C)CC2)CC1	–	·	·	·	·
COc1ccc2c(c1)O[C@@H](c1cccc(C(F)(F)F)c1)[C@H](OC(=O)NS(=O)(=O)c1ccc(F)cc1)C2=O	·	–	·	·	·
O=C1/C(=C/c2ccc(C(=O)O)cc2)CCC/C1=C\c1ccc(C(=O)O)cc1	–	–	–	–	–
Cc1cccn2cc(-c3c[nH]c4ccccc34)nc12	19µM	13µM	?	?	?
Cc1ccc(-c2nc(C)c(CCNC(=O)c3ccco3)s2)cc1	17µM	·	·	·	·
CCOC(=O)CC(=O)CSc1nc2c(cc1C#N)CCCCCC2	?	–	–	–	–
CCNC(=S)NNC(=O)c1cc(-c2ccccc2C)nc2ccccc12	16.9µM	–	–	–	–
Cc1cccc(-n2ccnc2SCC(=O)Nc2nccs2)c1	?	·	?	3.5µM	–
Cn1ccc(C(=O)Nc2sc3c(c2C(N)=O)CCCCC3)n1	0.6µM	·	1µM	0.5µM	0.46µM
COc1ccc2cc(-c3nc4ccccc4n3C)c(=O)oc2c1	5.4µM	13µM	2µM	1.3µM	?
CC(NC(=O)/C(=C\c1cccc([N+](=O)[O-])c1)NC(=O)c1ccco1)C(=O)O (stereo unspecified)	15µM	–	–	–	–
C(=N\Nc1nccc(-c2cccnc2)n1)/c1ccccc1	4.78µM	·	1.78µM	1.26µM	–
O=C(CSc1nnc(-c2ccc(C(F)(F)F)cn2)o1)Nc1cccc(Cl)c1	·	·	3.2µM	?	?
COCCNc1nc(C)nc2c1nc(-c1ccccc1)n2C1CCN(Cc2ccccc2)C1 (stereo unspecified)	·	–	·	·	·
COc1ccc(/C=N/Nc2nc(C)cc(-c3ccccc3)n2)cc1OC	13µM	·	–	–	–
CC1CCN(S(=O)(=O)c2ccc3c(c2)oc(=O)n3CC(=O)NCc2ccc(F)cc2)CC1	?	–	·	·	·
O=C(c1cc(-c2ccc(Cl)cc2)on1)N(Cc1cccc(F)c1)Cc1ccco1	–	·	·	·	·
Cc1ccc(SCC(=O)Nc2ccccc2C(=O)O)cc1	8.49µM	?	?	?	–
COc1ccc(NC(=O)c2ccc3nccnc3c2)cc1	27µM	13µM	4µM	2µM	?
Cc1ccc(NC(=O)CCNS(=O)(=O)c2ccc3c(c2)CCCC(=O)N3)cc1	–	·	·	·	·
SMILES	FLuc counter	SMN2 splice enh	NPC1 promoter act	Rab9 promoter act	ELG1 genotox
CCN(CC)CCN(C(=O)c1ccco1)c1nc2ccc(Br)cc2s1	–	·	·	·	·
O=C(Cn1ncc(Cl)c(Cl)c1=O)N1CCN(S(=O)(=O)c2ccc3ccccc3c2)CC1	–	·	–	–	–
CCOc1cc(/C=C2/C(=N)N3C(=NC2=O)SN=C3S(C)(=O)=O)ccc1OS(=O)(=O)c1ccccc1	?	·	–	–	–
Cn1c(SCc2ccccn2)nc2c1c(=O)[nH]c(=O)n2C	–	·	–	–	–
CCC(C)(C(=O)NC1CCCCC1)N(CC1CCCO1)C(=O)Cc1cccs1 (stereo unspecified)	–	–	–	–	·
C#CCOCCOCCOCCNc1nc(N2CCN(C(=O)[C@H](CCC(=O)O)n3cc(C(N)CO)nn3)CC2)nc(N2CCN(C(=O)[C@H](CCC(=O)O)n3cc(C(N)CC(C)C)nn3)CC2)n1 (stereo partly specified)	–	·	–	–	–
COc1ccc(O)c(C(=O)c2cc(C#N)c(=O)n(-c3ccc(Cl)cc3)c2)c1	–	·	–	–	–

Compound activity (PubChem BioAssay)
